Inhibition data for 40 molecules are collected here from PubChem BioAssay.

Unmarked numbers belong to inactive results. The rule behind the calls is not given here.

The target of the test is Pantothenate synthetase (Mycobacterium tuberculosis (strain ATCC 25618 / H37Rv)) (UniProt P9WIL5). The experiment in a line: Coupled enzyme confirmation of inhibitors against recombinant Mtb PanC (AID 375).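 Note: 0% = full reaction with vehicle and 100% = no enzyme background.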 The following applies: coupled enzyme assay; at 10 µM, stronger effect = higher value.
Sequence of Pantothenate synthetase (Mycobacterium tuberculosis (strain ATCC 25618 / H37Rv)) (P9WIL5 whole entry, looked up): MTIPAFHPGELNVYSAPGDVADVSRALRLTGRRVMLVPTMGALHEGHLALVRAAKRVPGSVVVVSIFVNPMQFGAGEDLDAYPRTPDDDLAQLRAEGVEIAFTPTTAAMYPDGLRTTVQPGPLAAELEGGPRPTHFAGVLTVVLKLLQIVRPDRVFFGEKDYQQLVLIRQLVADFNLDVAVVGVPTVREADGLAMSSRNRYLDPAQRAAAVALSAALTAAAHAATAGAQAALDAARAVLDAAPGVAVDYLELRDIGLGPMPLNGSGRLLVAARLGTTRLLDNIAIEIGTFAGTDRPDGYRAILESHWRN
Regarding `CCN1CCN(C(=O)c2cn(CCOC)c(=O)c3c2c2ccccc2n3C)CC1`, the inhibition is 1%. Consider `Cc1ccc(-c2oc3ccccc3c(=O)c2O)cc1`, for which the inhibition was 0%. Consider `CCCCC(CC)CNC(=O)C1CCCN(S(=O)(=O)c2cnc[nH]2)C1` (stereo not given), for which the inhibition is 0%. Turning to `O=C(CCCN1C(=O)c2ccccc2C1=O)N1CCC(c2ccccc2)C1` (stereo not given), the inhibition was 4%. Then `COc1ccc(C(CNC(=O)c2ccc(OCC3CCCO3)cc2)N2CCOCC2)cc1` (stereo not given), with 0%; and `Cc1c(C(=O)O)oc2ccc(S(=O)(=O)NCCC3=CCCCC3)cc12`, with 2%; and `CCCC(=O)Nc1ccc(OCC(O)CNC(C)C)c(C(C)=O)c1` (stereo not given), with 0%.

For the molecule `CCOC(=O)c1ccc(NC(=O)Cn2cc3c(n2)CCC(C)C3)cc1` (stereo not given), the inhibition was 8%. Turning to `COC(=O)c1cc(-c2ccccc2)sc1NC(=O)c1cc(C)on1`, the inhibition was 0%. With `CCc1nc(N)c(C#N)c(-c2ccncc2)c1C`, the inhibition was 0%.

In the case of `O=c1[nH]c2ccccc2nc1NCCN1CCOCC1`, the inhibition is 1%. For the molecule `CCOC(=O)C1=C(C)Nc2nnnn2C1c1c[nH]c2ccccc12` (stereo not given), the inhibition is 3%. Take `O=C(Nc1ncc2c(n1)CC(c1ccccc1)CC2=O)c1ccco1` (stereo not given): the inhibition was 3%. As to `Cc1ccc2cc3cc(C(=O)N4CC(C)CC(C)C4)oc3nc2c1` (stereo not given), the inhibition is 3%.

Turning to `O=C(CN1CCN(Cc2ccccc2)CC1)NCC1COc2ccccc2O1` (stereo not given), the inhibition was 0%. Take `c1ccc(-c2nnc(OCCN3CCOCC3)c3ccccc23)cc1`: the inhibition was 0%. For `O=C(Nc1ccc2c(c1)OCCO2)NC1CCCCC1`, the inhibition is 0%. As for `Cc1ccccc1-c1nc(CS(=O)(=O)CC(=O)NCc2ccc3c(c2)OCO3)c(C)o1`, the inhibition was 6%. With `COC(=O)c1cccc(NC(=O)CN2CCN(Cc3ccccc3)CC2)c1`, the inhibition was 2%. In the case of `O=C(O)c1ccc(-c2ccc(O)c(F)c2)cc1`, the inhibition was 1%.

As for `CCN(CCCNC(=O)c1cn(CC)c2ccc(S(=O)(=O)N(C)C)cc2c1=O)c1cccc(C)c1`, the inhibition is 7%. On to `CC(=O)Nc1c(O)[nH]c2ccccc12`, for which the inhibition was 0%. `Clc1c(CSc2nc3ccccc3o2)nc2sccn12`: the inhibition is 1%. Take `COc1cc2c(cc1OC)CN(C(=O)COc1ccc(C#N)cc1)CC2`: the inhibition was 0%. The result for `CCOc1ccc(N(CC(=O)Nc2ccc(F)c(F)c2)S(=O)(=O)c2c(C)noc2C)cc1` reads 4%.

For the molecule `Cn1c(=O)c2c(nc(CN3CCOCC3)n2CC(O)CO)n(C)c1=O` (stereo not given), the inhibition is 8%.

For `CCCc1ccc(C(C)NC(=O)c2cnccn2)cc1` (stereo not given), the inhibition is 0%. Then `Cc1cc2c(c(=O)n1C)C(Cc1ccccc1)C(C#N)=C(N)O2` (stereo not given), with 3%. `O=C(NCc1ccco1)Nc1ccc2nsnc2c1`: the inhibition is 6%. In the case of `O=C(CN(CC1CCCO1)C(=O)CCC(=O)Nc1ccccn1)NCC1CCCO1` (stereo not given), the inhibition was 8%. Then `Cc1cc(NS(=O)(=O)c2ccccc2)no1`, with 1%; and `O=S(=O)(NCC1CCCO1)c1cccc(C(F)(F)F)c1` (stereo not given), with 0%; and `Cc1nc2ccccc2n1CCC(=O)Nc1cccc(F)c1`, with 4%. With `COc1cc(C2CC(=O)NC3=C2C(=O)CC(C)(C)C3)ccc1O` (stereo not given), the inhibition was 0%. With `CCn1c(Cc2ccc(OC)cc2)nnc1SCC(=O)Nc1cccc(C(=O)OC)c1`, the inhibition was 5%. On to `O=C(NCC1CCCO1)c1cccc(N2CCCC2=O)c1` (stereo not given), for which the inhibition is 0%. Consider `COc1cc(C(=O)N2CCN(C(=O)CC(C)C)CC2)cc(OC)c1OC`, for which the inhibition was 0%. In the case of `Cn1nc(C(=O)N2CCOCC2)c2ccccc2c1=O`, the inhibition is 0%.

Consider `C=CCNC(=O)c1ccc(Cl)cc1Cl`, for which the inhibition is 0%.

In the case of `Cc1cc(O)c(C(C)C)cc1N=C1CSC(=O)N1`, the inhibition was 0%.

By inhibition is commonly meant the share of the control response that was lost under treatment.
